# The list is not random: actives were taken first. Their share in the collection is about 2.8%.
# POLH inh: qHTS for Inhibitors of Polymerase Eta. DNA polymerase eta (Homo sapiens), Q9Y253. recombinant Pol eta, fluorescent DNA replication assay. Potency, µM (highest dose often 114 µM), actives largely listed as inhibitors. 390,000 tested, 1.2% active. AID 588591, 2011
#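 Pol eta at 10 nM preincubated with compounds 15 min at room temperature; reaction started with fluorescent substrate (50 nM final) and read kinetically at 0 and 10 min.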
# Pol kappa inh: qHTS for Inhibitors of Polymerase Kappa. purified Pol kappa, fluorescent DNA synthesis assay, 10 min. 400,000 tested, 0.53% active. AID 588579, 2011. Potency, µM (doses to about 107 µM), usual class: inhibitors. DNA polymerase kappa (Homo sapiens), Q9UBT6
# Target sequence (Q9UBT6 whole entry, looked up): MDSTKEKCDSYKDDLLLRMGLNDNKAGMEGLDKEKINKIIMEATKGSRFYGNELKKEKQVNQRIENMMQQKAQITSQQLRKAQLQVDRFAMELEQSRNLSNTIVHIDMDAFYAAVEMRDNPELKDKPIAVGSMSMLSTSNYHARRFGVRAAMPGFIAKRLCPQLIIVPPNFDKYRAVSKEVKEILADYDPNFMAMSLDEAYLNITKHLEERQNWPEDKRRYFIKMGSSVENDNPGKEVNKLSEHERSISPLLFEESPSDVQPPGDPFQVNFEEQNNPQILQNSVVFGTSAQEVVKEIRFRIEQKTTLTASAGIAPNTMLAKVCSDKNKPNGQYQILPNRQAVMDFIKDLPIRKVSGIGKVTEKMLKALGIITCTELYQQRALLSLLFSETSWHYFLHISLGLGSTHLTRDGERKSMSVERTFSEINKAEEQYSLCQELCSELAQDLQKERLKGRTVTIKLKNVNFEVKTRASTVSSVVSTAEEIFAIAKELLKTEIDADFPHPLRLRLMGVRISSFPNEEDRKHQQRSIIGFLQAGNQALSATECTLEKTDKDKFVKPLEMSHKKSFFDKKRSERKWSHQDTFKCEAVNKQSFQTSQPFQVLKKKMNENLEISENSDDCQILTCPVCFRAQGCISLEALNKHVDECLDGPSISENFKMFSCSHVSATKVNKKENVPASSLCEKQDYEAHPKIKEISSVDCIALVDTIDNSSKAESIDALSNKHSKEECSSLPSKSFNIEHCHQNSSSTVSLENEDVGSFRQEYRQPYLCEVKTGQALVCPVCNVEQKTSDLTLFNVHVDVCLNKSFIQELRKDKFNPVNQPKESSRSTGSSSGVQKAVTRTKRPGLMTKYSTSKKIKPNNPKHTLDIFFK
#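 50 nM final substrate added after 15 min RT preincubation of 10 nM Pol kappa with compound; fluorescence read at 0 and 10 min.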
# Pol iota inh: qHTS for Inhibitors of Polymerase Iota. AID 588590, 2011. DNA polymerase iota (Homo sapiens), Q9UNA4. Pol iota fluorescent replication assay, 10 min. Potency, µM (top dose mostly 115 µM), usual class: inhibitors. 390,000 tested, 1% active
#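 Fluorescent replication assay read twice, at 0 min and 10 min after adding 50 nM (final) substrate. Enzyme (10 nM) and compounds were first incubated 15 min at room temperature; enzyme-free buffer wells were negative controls.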
# POLB inh: qHTS Assay for Inhibitors of DNA Polymerase Beta; P06746; Pol beta primer extension/strand displacement, fluorescence kinetic; Potency, µM (doses to about 114 µM), usual class: inhibitors; 340,000 tested, 1.3% active
#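 Reaction started by 50 nM substrate onto compound-treated Pol beta (10 nM, 15 min preincubation, room temperature); plates read at 0 min and 10 min. Normalized concentration-effect data fitted by four-parameter Hill equation.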
# WRN inhibitor: qHTS for Inhibitors of WRN Helicase; 360,000 tested, 0.46% active; AID 651768, 2012; Potency, µM (titrated, usually from 114 µM), actives largely listed as inhibitors; Bifunctional 3'-5' exonuclease/ATP-dependent helicase WRN (Homo sapiens), Q14191; WRN helicase unwinding, fluorescent forked duplex, kinetic; note: nearly all actives have a fitted effect of over 55% in size
#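 Primary qHTS, 1536-well format. 20 nM WRN + compound, 15 min RT; start with 100 nM forked fluorophore/quencher duplex, 2 mM ATP (final); kinetic read ex 525/em 598 nm.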
# PI5P4Ka inh: qHTS for Inhibitors of phosphatidylinositol 5-phosphate 4-kinase (PI5P4K); Phosphatidylinositol 5-phosphate 4-kinase type-2 alpha (Homo sapiens), P48426; PI5P4Kalpha enzyme, ADP-Glo luminescence, 60 min; active compounds read low; max response, %; 330,000 tested, 1.2% active; AID 652105, 2013; active = max response of -50% or lower; inconclusive = between -30% and -50%; inactive = -30% or higher; note: value at the top dose of about 77 µM
#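 Luminescence from ADP-Glo served as readout of PI5P4Kalpha activity in a qHTS format. Reaction: enzyme, substrate, compound, ATP at 5 microM final, 60 min at RT.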
# Hits are given with their value; . = inactive; ? = inconclusive; / = no result shown; [ ] = another dose, or the depositor's remark. Unless noted, calls come from the whole dose curve; as a rule, active = well fitted curve in the direction sought with a large enough effect; inconclusive = small, poorly fitted or top-dose-only effect, or another doubt; inactive = no such curve, though single readings can be large; an effect the other way counts as inactive or inconclusive.
SMILES,POLH inh,Pol kappa inh,Pol iota inh,POLB inh,WRN inhibitor,PI5P4Ka inh
COc1cc(CCC(=O)NCc2ccc3c(c2)CCN3C(=O)c2ccc(F)cc2)cc(OC)c1OC,.,.,.,.,/,/
CCOc1ccc(NC(=O)c2cc3nc(-c4ccc(OC)cc4)cc(C(F)(F)F)n3n2)cc1,.,.,.,.,/,/
CN1CCc2cccc3c2[C@@H]1Cc1ccc(O)c(O)c1-3,.,.[19.4 µM],?,?,.,-61
Cc1ccc(C)c(N2CCN(CCCNC(=O)c3cnn(-c4ccccc4Cl)c3C3CCN(C(=O)OC(C)(C)C)CC3)CC2)c1,.,.,.,.,/,/
CCCNC(=O)c1ccc(-c2nc3ccccc3s2)s1,?,.,?,15.8µM,.,.
CC(C)(C)CC(C)(C)SSc1n[nH]c(=S)s1,?,.,?,/,?,-66
O=C1CCCc2oc3ccc(NS(=O)(=O)c4cccc5cccnc45)cc3c21,89.1µM,.,?,.,.[11.6 µM],.
O=C(CN(C(=O)c1csnn1)c1ccc(Br)cc1)NC1CCCCC1,.,.,.,.,.,.
COc1cc(NS(=O)(=O)c2ccc3c(c2)C(C)(C)C(=O)N3C)cc(OC)c1,?,.,?,?,.,?
Cc1no[n+]([O-])c1COc1cccc(/C=N/Nc2nncn2N)c1,.,.,20µM,?,.[11.6 µM],.
Cc1cc(SCC(=O)NC(=O)NCc2ccco2)nc2ccccc12,.,.,?,.,.,/
CS/C(=N\S(=O)(=O)c1cccs1)NC(=O)CSc1nc2ccccc2s1,50.1µM,.,?,?,?,?
O=C(Cc1ccc(F)cc1)N/N=C/c1ccc(-c2ccc(Cl)c(C(=O)O)c2)o1,.,.,.,.,.,.
COc1ccc(/C=N/NC(=O)c2cc3cc(OC)c(OC)cc3[nH]2)cc1,?,.,.,6.31µM,?,.
COCCCn1cnc2c(c1=O)c1nc3ccccc3nc1n2-c1ccc(C)cc1,.,.,.,35µM,.,.
CCCCOc1ccc(/C=C/C(=O)NC2=Nc3ccccc3NC(C)=C2C(=O)OCC)cc1OC,.,.,.,.,.,.
C=CC#CC[N+]1(CC#Cc2ccccc2)CCOCC1,35µM,?,?,.,22µM,-82
O=C(Cn1ncc(Cl)c(Cl)c1=O)N1CCN(Cc2ccccc2)CC1,?,.,35µM,28µM,.,.
COc1cc2nc(CCNCc3ccccc3)nc(NC3CCN(C)CC3)c2cc1OC,/,.,.,/,/,/
COc1ccc(C2Nc3ccccc3C(=O)N2Cc2ccco2)cc1COc1c(C)cccc1C (stereo unspecified),/,.,25µM,/,/,/
Cn1cc(S(=O)(=O)N2CCCC2)cc1C(=O)Nc1ccc(C(F)(F)F)cc1,.,.,?,25.1µM,/,/
CC1(C(=O)O)CCCN1C(=O)c1ccc(Cl)cc1Cl (stereo unspecified),/,/,/,/,.,.
N#Cc1cccc(N=c2ssnc2Cl)c1,.,.,.,.,25.1µM,-76.9
Cc1cc(C)c2sc(NC(=O)c3ccc(N4C(=O)CCC4=O)cc3)nc2c1,.,.,.,.,.,.
COc1cccc(C(O)c2nc(-c3cnn(C)c3)cs2)c1 (stereo unspecified),/,/,/,/,.,.
SMILES,POLH inh,Pol kappa inh,Pol iota inh,POLB inh,WRN inhibitor,PI5P4Ka inh
O=C1Nc2ccccc2/C1=C/c1cnc(-c2ccccc2)[nH]1,.,.,?,22.4µM,?,.
Cc1ccc(/C=c2\sc3nc(-c4ccccc4Br)nn3c2=O)o1,10µM,20µM,?,14µM,?,?
O=C(Nc1ccc(-c2nc3ccccc3s2)c(O)c1)c1ccc(Br)cc1,.,.,.,.,/,/
Cc1ccc(OCCn2cnc3cc([N+](=O)[O-])ccc3c2=O)cc1,.,.,.,.,.,.
CC(=O)Nc1n[nH]c(=S)s1,?,.,.,/,?,-86
O=C1N=c2ccccc2=C1c1sc(Nc2cccc(O)c2)nc1O,.,.,.,.,.,?
CCNc1nc(OC)nc(N(OC)S(=O)(=O)c2ccc(C)cc2)n1,.,.,.,.,.,.
O=C1C=CC(=Nc2ccc3c(c2)Cc2cc(F)ccc2-3)O1,.,.,.,/,?,-57.9
CCOC(=O)CSc1nc(N)c(C#N)c(-c2ccc(OC)cc2)c1C#N,.,.,.,.,.,-64
CC1(C(=O)NC2CCCCCC2)CCN1C(=O)Cc1ccc(-c2ccccc2)cc1 (stereo unspecified),/,/,/,/,.,.
COc1ccccc1C(=O)NC(=O)COC(=O)c1nccnc1N,17.8µM,.,.,/,.,.
CCOC(=O)CSc1n[nH]c(=S)s1,.,.,.,.,.,?
C#CCOCCOCCOCCNc1nc(N2CCN(C(=O)Cn3cc(CCCN=C(N)N)nn3)CC2)nc(N2CCN(C(=O)Cn3cc(CCCN=C(N)N)nn3)CC2)n1,/,/,/,1.6µM,/,/
CC(=O)NCCCc1ccc(C(=O)COC(=O)CNC(=O)c2ccc3ccccc3c2)cc1,/,.,.,/,/,/
CC(C)CCN(Cc1ccco1)C(=O)Cn1ncc2c([nH]c3ccccc32)c1=O,.,.,.,.,/,/
Cc1cc(O)c(C(C)C)cc1N=Cc1ccccc1[N+](=O)[O-],.,.,20µM,/,.,.
CCCn1cnc2c(c1=O)c1nc3ccccc3nc1n2CCC1=CCCCC1,/,/,/,.,/,/
O=C(Nc1ccc2nn(-c3ccccc3)nc2c1)c1cc2ccccc2o1,.,.,?,.,/,/
O=C(CSc1nnc(-c2ccc(Cl)cc2)o1)N1CCN(c2ccccc2)CC1,/,/,/,31.6µM,/,/
Cc1ccc(S(=O)(=O)Cc2ccc(C(=O)NCc3ccc4c(c3)OCO4)o2)cc1,.,?,?,5.62µM,.,/
CCN(CC)S(=O)(=O)c1cc(NC(=O)CSc2nnc(N)s2)ccc1C,.,.,.,/,.,.
CC1CCCC(C)N1/N=C/c1ccc(O)c(O)c1 (stereo unspecified),?,40µM,?,2.2µM,.[11.6 µM],?
CC1CCC(C(C)C)C(OC(=O)COC(=O)c2ccc(N)cc2)C1 (stereo unspecified),?,.,?,.,.,.
CCC(C)NC(=O)c1cc(S(=O)(=O)N2CCCCC2)c[nH]1 (stereo unspecified),.,.,.,.,.,.
O=C(NCCc1ccccc1)C1CC(=O)N(C2CCCCCC2)C1 (stereo unspecified),.,.,79µM,.,.,/
Nc1nc(Nc2ccccc2)nc2ccccc12,.,.,.,.,.,.
CC1CCc2c(sc3ncnc(SCC(=O)Nc4ccc(C(=O)O)cc4)c23)C1 (stereo unspecified),.,.,.,.,.,-67.2
O=C1/C(=C\c2ccco2)CCC/C1=C\c1ccco1,?,8.91µM,2.82µM,7.08µM,15.8µM,?

# Assay outcomes from PubChem.
